HPGD inh = blocks human HPGD enzyme activity; purified HPGD, NADH fluorescence kinetic, PGE2 substrate; hit rate 4.3% among 150,000; Potency, µM, inactives show at the top dose activity change, negative = inhibition, actives largely listed as inhibitors; P15428; active = well fitted inhibition curve with a large enough effect, not every such curve was filed as active; inconclusive = small, poorly fitted or top-dose-only effect, or another doubt; inactive = no such curve, though single readings can be large or run the other way; note: potency is the fitted concentration of half-maximal effect; % is set by controls: 0 for no effect and ±100 for the full control effect
Target sequence (P15428 whole entry, looked up): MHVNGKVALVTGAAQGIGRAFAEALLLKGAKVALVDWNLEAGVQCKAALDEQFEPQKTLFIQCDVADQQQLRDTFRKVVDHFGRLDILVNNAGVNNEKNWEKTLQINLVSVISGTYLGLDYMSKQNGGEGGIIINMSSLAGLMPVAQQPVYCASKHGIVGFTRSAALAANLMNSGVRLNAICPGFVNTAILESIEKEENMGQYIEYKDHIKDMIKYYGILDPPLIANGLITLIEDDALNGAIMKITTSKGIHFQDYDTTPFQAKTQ
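NADH formation kinetics: reaction with 30 uM PGE2 and 1 mM NAD+ (final), 20 nM enzyme, Tris-HCl pH 8 with Tween 20, after 15 min compound preincubation at room temperature. Fluorescence change, last versus first of five reads.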
ALDH1A1 block = blocks purified human ALDH1A1 activity; P00352; Purified ALDH1A1, NADH fluorescence, propionaldehyde substrate; Potency, µM (titrated, usually from 75.3 µM), inactives show at the highest dose activity, negative = inhibition, most hits filed as inhibitors; hit rate 7.3% among 220,000; AID 1030; active = well fitted inhibition curve with a large enough effect, not every such curve was filed as active; inconclusive = small, poorly fitted or top-dose-only effect, or another doubt; inactive = no such curve, though single readings can be large or run the other way;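 note: potency is the fitted concentration of half-maximal effect; plate controls were no enzyme wells and a reference inhibitor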
RGS12 GoLoco inh = RGS12 GoLoco-Gai1 interaction inhibition | Potency, µM (series often up to 61.6 µM), without a hit: at the top dose activity, negative = inhibition, most hits filed as inhibitors | Gai1:RGS12 GoLoco peptide FP, rhodamine, 10 min | AID 880 | P63096 | hit rate 0.44% among 230,000; active = well fitted inhibition curve with a large enough effect, not every such curve was filed as active; inactive = no such curve, though single readings can be large or run the other way; note: potency is the fitted concentration of half-maximal effect; % is set by controls: 0 for no effect and ±100 for the full control effect; nearly all actives have a fitted effect of over 30% in size
Target sequence (P63096 whole entry, looked up): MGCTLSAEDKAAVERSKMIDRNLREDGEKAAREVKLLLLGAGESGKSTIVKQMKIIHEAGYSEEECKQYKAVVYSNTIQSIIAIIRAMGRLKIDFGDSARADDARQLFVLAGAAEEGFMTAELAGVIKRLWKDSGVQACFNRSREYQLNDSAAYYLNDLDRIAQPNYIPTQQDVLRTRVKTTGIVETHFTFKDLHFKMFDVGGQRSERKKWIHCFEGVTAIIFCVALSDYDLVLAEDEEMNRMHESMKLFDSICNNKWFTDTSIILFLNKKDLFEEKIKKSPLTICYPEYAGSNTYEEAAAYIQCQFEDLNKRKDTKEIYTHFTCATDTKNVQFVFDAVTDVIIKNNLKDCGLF
HTT aggregate = inhibitors of mutant huntingtin aggregate formation in PC12 cells | PC12 HttQ103-GFP aggregates, Acumen cytometry, 40 h | Potency, µM (doses to about 46.1 µM), inactives show at the highest dose activity change, negative = inhibition, usual class: inhibitors | AID 1688 | hit rate 1.1% among 220,000; note: potency is the fitted concentration of half-maximal effect; % is set by controls: 0 for no effect and ±100 for the full control effect; nearly all actives have a fitted effect of over 60% in size
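Ecdysone-promoter PC12 model expressing HTT exon 1 Q103 fused to GFP, induced by tebufenozide at 100 nM final. Compounds titrated; aggregates sized 1–25 µm scored on a 488 nm laser cytometer.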
PNC assembly inh = inhibitors of perinucleolar compartment assembly; PC3M PTB-GFP, PNC prevalence imaging, 16 h; hits give low values; activity change (PNC), negative = inhibition, % at 10 µM; hit rate 3.1% among 140,000; AID 2417;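 active = readout at or below -70, meaning at least 70% loss of cells showing the perinucleolar compartment, a nuclear body marking cancer cells; inconclusive = readout between -30 and a set limit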;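 note: plate controls were DMSO wells for no effect and camptothecin positive control wells for full effect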
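Read-out is percentage of cells bearing a perinucleolar compartment, from automated 20x imaging of fixed, Hoechst-stained PC3M PTB-GFP cells. Cells were seeded 4 h, then exposed 16 h to compound (23 nl of library stock) in duplicate plates.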
HTT cytoprotect = cytoprotection in Huntington HTT-Q103 PC12 cell model. PC12 HTT-Q103 induced, cytoprotection, ATP luminescence, 40 h. hit rate 0.14% among 230,000. AID 1471. Potency, µM (titrated, usually from 56.4 µM), for the others: cytoprotection (ATP increase), actives largely listed as activators; note: potency is the fitted concentration of half-maximal effect; % of control where 0% means no effect; nearly all actives have a fitted effect of over 45% in size
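Quantitative HTS on tebufenozide-induced (100 nM) PC12 cells expressing HTTQ103 exon 1–GFP; compounds tested as a concentration series; survival measured via cellular ATP.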
Starred values were filed as active, the others as inactive; ! = not active in a repeat; [ ] = remark or other dose. Most compounds without a hit are left out; they make up all but 11% or so of the library. Unless noted, calls come from the whole dose curve; as a rule, active = well fitted curve in the direction sought with a large enough effect; inconclusive = small, poorly fitted or top-dose-only effect, or another doubt; inactive = no such curve, though single readings can be large; an effect the other way counts as inactive or inconclusive.

Cc1ccc2c(N)c(C)ccc2c1 was read as HPGD inh inconclusive, ALDH1A1 block inconclusive, RGS12 GoLoco inh 7.3%, HTT aggregate 10.9%, PNC assembly inh 6.2 and HTT cytoprotect 7.1%[10 µM].
For CCOc1cccc(/C=N/NC(=O)CC2C(=O)NN=C2C)c1O (stereo not given) the results were ALDH1A1 block 0.0%, RGS12 GoLoco inh 5.0%, HTT aggregate 25.4% and HTT cytoprotect -23.3%.
Cc1ccc(S(=O)(=O)Nc2cccc(N(C)S(C)(=O)=O)c2)cc1[N+](=O)[O-] was read as ALDH1A1 block 15.8µM*, RGS12 GoLoco inh 11.3%, HTT aggregate -9.1%[9.22 µM] and HTT cytoprotect 14.3%[10 µM].
For O=C(O)C1=C(OCc2ccccc2)C(=O)NCC1 the results were ALDH1A1 block 0.4%, RGS12 GoLoco inh -85.4%, HTT aggregate -4.8% and HTT cytoprotect -6.4%[10 µM].
Cc1nnc2sc(-c3ccncc3)nn12 was read as HPGD inh -11.8%, ALDH1A1 block -3.9%, RGS12 GoLoco inh -9.2%, HTT aggregate -1.1%, PNC assembly inh inconclusive and HTT cytoprotect -15.0%[0.074 µM].
`COC(=O)[C@H]1[C@@H](C)N(Cc2ccccc2)C(=O)N[C@H]1c1ccccc1` gave HPGD inh -2.1%, ALDH1A1 block inconclusive, RGS12 GoLoco inh 7.1%[14.2 µM] and HTT cytoprotect -12.9%[10 µM].
Screening CCOC(=O)c1c(NC(=S)Nc2ccccc2)sc(C)c1C returned HPGD inh 22.4µM*, ALDH1A1 block 25.1µM*, RGS12 GoLoco inh 10.1%, HTT aggregate 3.3%, PNC assembly inh inconclusive and HTT cytoprotect 13.9%[10 µM].
CCCC(NC(=O)CCl)c1ccccc1 (stereo not given) was read as ALDH1A1 block 2.1%, HTT aggregate 7.1%, PNC assembly inh 9.7 and HTT cytoprotect 13.2%[10 µM].
For CC(C)(C)C(=O)OCCNc1nc(-c2ccccc2)nc2ccccc12 the results were HPGD inh -11.2%, ALDH1A1 block 13.9%, RGS12 GoLoco inh -2.8%, HTT aggregate -8.3%, PNC assembly inh 19.8 and HTT cytoprotect -0.6%[10 µM].
`Cc1ccc(C(=O)NC(O)C(Cl)Cl)cc1` (stereo not given) gave HPGD inh 25.1µM*, ALDH1A1 block 6.7%, RGS12 GoLoco inh 0.5%, HTT aggregate 16.2% and PNC assembly inh 71.4.
For COC1(c2ccccc2)NC(=S)NN=C1c1ccccc1 (stereo not given) the results were HPGD inh -6.5%, ALDH1A1 block 0.891µM*, RGS12 GoLoco inh 8.7%, HTT aggregate 16.3%, PNC assembly inh 29.9 and HTT cytoprotect -6.7%.
For Cc1cc(C(F)(F)F)nn1Cc1n[nH]c(=S)n1-c1ccc(Cl)cc1 the results were HPGD inh -9.5%, ALDH1A1 block 5.8%, RGS12 GoLoco inh 0.8%, HTT aggregate 20.2%, PNC assembly inh 6.3 and HTT cytoprotect -12.3%.
N#C/C(=N\O)c1nc(-c2ccccc2)cs1 was read as HPGD inh -26.0%, ALDH1A1 block 0.2%, RGS12 GoLoco inh 0.6%, HTT aggregate 8.91µM*!, PNC assembly inh -126.9*! and HTT cytoprotect -7.0%.
`O=c1nc2c(O)cccn2c2c1c(=O)[nH]c1ccccc12` gave HPGD inh inconclusive, ALDH1A1 block 20µM*, RGS12 GoLoco inh 24.4%, HTT aggregate 28.7%, PNC assembly inh inconclusive and HTT cytoprotect -4.2%[10 µM].
For O=C(CSc1ncccc1C(=O)O)NC12CC3CC(CC(C3)C1)C2 the results were ALDH1A1 block -3.0%, RGS12 GoLoco inh -11.4%, HTT aggregate 9.5% and HTT cytoprotect -32.2%.
For COc1ccc(N(C(=O)Cn2nnc(-c3ccccc3F)n2)C(C(=O)NCC2CCCO2)c2ccc(Cl)cc2)cc1 (stereo not given) the results were ALDH1A1 block 3.5%, RGS12 GoLoco inh 4.0%, HTT aggregate 5.8%[9.22 µM] and HTT cytoprotect -8.2%[10 µM].
`CC(=O)N1CCN(C(=S)c2cccc([N+](=O)[O-])c2)CC1` gave HPGD inh -18.5%, ALDH1A1 block -17.8%, RGS12 GoLoco inh -0.3%, HTT aggregate 2.7%, PNC assembly inh 4.0 and HTT cytoprotect 15.0%[0.074 µM].
Screening Fc1ccc(-c2cc(C(F)(F)F)nc(NCc3cccs3)n2)cc1 returned HPGD inh -28.6%, ALDH1A1 block inconclusive, RGS12 GoLoco inh -4.0%, HTT aggregate 22.2% and PNC assembly inh -113.4*.
Nc1nc(CN2CCC(Cc3ccccc3)CC2)nc(Nc2ccccc2)n1 was read as HPGD inh -7.2%, ALDH1A1 block 6.5%, RGS12 GoLoco inh -5.6%, HTT aggregate -1.5%, PNC assembly inh -105.2* and HTT cytoprotect -17.0%.
`Cc1ccccc1Nc1nc(-c2sc(NC(=O)c3ccc([N+](=O)[O-])cc3)nc2C)cs1` gave HPGD inh -23.0%, ALDH1A1 block inconclusive, RGS12 GoLoco inh 9.7%, HTT aggregate -16.9%, PNC assembly inh 23.6 and HTT cytoprotect -29.5%.
`COC(=O)CSC1=NS(=O)(=O)c2ccccc21` gave HPGD inh 22.4µM*, ALDH1A1 block -5.8%, RGS12 GoLoco inh -25.7%, HTT aggregate 12.0%, PNC assembly inh inconclusive and HTT cytoprotect -1.3%[1.9 µM].
`CC(C)c1onc(C(=O)N2CCN(Cc3ccccc3)CC2)c1[N+](=O)[O-]` gave HPGD inh -7.9%, ALDH1A1 block 2.51µM*, RGS12 GoLoco inh 6.3%, HTT aggregate -0.6% and PNC assembly inh 16.0.
For CC1=CC(=O)C(C(C)C)=CC1=NC(=O)c1ccc(C)cc1 the results were ALDH1A1 block 17.8µM*, RGS12 GoLoco inh -7.2%, HTT aggregate -1.6% and HTT cytoprotect -4.0%[10 µM].
For CCOc1cc2c3c(c1)C1(OCCO1)C(=O)N3C(C)(C)CC2C (stereo not given) the results were HPGD inh -8.0%, ALDH1A1 block inconclusive, RGS12 GoLoco inh 8.1%, HTT aggregate -19.2%, PNC assembly inh 68.0 and HTT cytoprotect 0.4%[0.074 µM].
`O=c1oc2ccccc2c2oc3cc(O)c(O)cc3c12` gave HPGD inh inconclusive, ALDH1A1 block -5.3%, RGS12 GoLoco inh -2.5%, HTT aggregate 11.9%[9.22 µM] and HTT cytoprotect -113.4%.
`CC(=O)[C@H]1CC[C@@H]2[C@H]3CC=C4C[C@@H](O)CC[C@]4(C)[C@H]3CC[C@]12C` gave HPGD inh -2.5%, ALDH1A1 block -3.0%[20.9 µM], RGS12 GoLoco inh -2.5%[21.6 µM] and HTT cytoprotect 7.9%[17.1 µM].
O=c1cc(-c2ccccc2)oc2cc(O[C@@H]3O[C@H](CO)[C@@H](O)[C@H](O)[C@H]3O)c(O)c(O)c12 was read as HPGD inh 11.2µM*, ALDH1A1 block inconclusive, RGS12 GoLoco inh -1.5% and HTT cytoprotect -1.3%[1.9 µM].
For Cc1nc(SC(C(N)=O)c2ccccc2)c(C#N)c(C)c1C (stereo not given) the results were RGS12 GoLoco inh -4.3%, HTT aggregate -5.9%[9.22 µM] and HTT cytoprotect -1.3%[10 µM].

Screening results deposited in PubChem BioAssay by National Center for Advancing Translational Sciences (NCATS).
